Screening results as filed in PubChem BioAssay.
D1 antag – antagonists of human D1 dopamine receptor; 3.2% of 360,000 active; activity change, negative = inhibition, % at 10 µM; AID 504652; HEK293 TREx D1 cells, calcium flux, dopamine EC80; stronger effect = lower value; in the data active means activity change below about -30%
Target sequence (P21728 whole entry, looked up): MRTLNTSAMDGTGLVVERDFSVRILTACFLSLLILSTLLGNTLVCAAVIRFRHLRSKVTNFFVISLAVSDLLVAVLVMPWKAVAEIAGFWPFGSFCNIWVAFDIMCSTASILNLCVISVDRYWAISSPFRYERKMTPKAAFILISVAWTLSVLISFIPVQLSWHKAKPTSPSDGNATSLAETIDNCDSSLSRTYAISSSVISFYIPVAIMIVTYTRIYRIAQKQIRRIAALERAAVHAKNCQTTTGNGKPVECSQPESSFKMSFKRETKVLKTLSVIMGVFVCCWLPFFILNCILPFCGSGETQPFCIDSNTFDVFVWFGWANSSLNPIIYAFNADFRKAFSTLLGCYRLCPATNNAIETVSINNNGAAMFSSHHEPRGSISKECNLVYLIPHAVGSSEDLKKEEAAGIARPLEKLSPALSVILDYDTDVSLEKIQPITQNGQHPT
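Compound effects on dopamine-evoked calcium signalling were measured in tetracycline-induced HEK293 Trex D1 cells. Dopamine at EC80 followed a 180 s compound pre-read, and fluorescence was tracked kinetically for 180 s more.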
D1 ag – agonists of human D1 dopamine receptor; 1% of 360,000 active; activation, % at 2 µM; HEK293 T-REx D1 cells, calcium flux, agonist mode; AID 504660; P21728
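Agonism was scored from calcium flux recorded over 180 s (1 read/s) after pintool compound addition, following a 10-cycle baseline. Cells were inducible force-coupled HEK293 TREx D1, plated overnight at 30 C and loaded with no-wash calcium dye.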
TRHR enhancer – TRH receptor (human) allosteric enhancement | P34981 | TRHR cells, fluo-8 calcium fluorescence, EC20 TRH enhancement | enhancement, % at 2 µM | 0.66% of 360,000 active | AID 493056; in the data active means enhancement above about 30%
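Enhancer read-out: after compound pinning and an initial kinetic agonist-mode read, an EC20 of TRH (10 nM final) was injected and fluo-8 calcium signal (Ex 480/Em 530) followed at 1 s/cycle for 100 cycles in TRHR-expressing cells.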
TRHR agonist – activates the human TRH receptor; P34981; TRHR cells, calcium flux fluo-8, FDSS agonist mode; activation, % at 2 µM; 0.18% of 360,000 active; AID 493084
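Read-out: compound-evoked intracellular calcium rise in TRHR cells, fluo-8 dye, kinetic FDSS fluorescence at 1 s/cycle following a 10-cycle baseline. Cells cultured overnight before dye loading (30 min–1.5 h, RT).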
D1 potentiator – enhances dopamine response at the human D1 receptor; HEK293 TREx D1 cells, calcium flux, dopamine EC20 potentiation; 0.036% of 360,000 active; P21728; potentiation, % at 10 µM; in the data active means potentiation above about 30%
A number is an active result; – = inactive; ! = not confirmed by another sample. Rows were chosen to be rich in hits. Some 4.7% of all compounds tested hit in one or more screens of this group. Unless noted, no stated cut-off is given here; in the data, active means activation above about 30%; inactive means the rest.

SMILES	D1 antag	D1 ag	TRHR enhancer	TRHR agonist	D1 potentiator
Cc1onc(-c2ccccc2)c1C(=O)N1CCN(S(=O)(=O)c2ccc(OC(F)(F)F)cc2)CC1	–	–	–	–	–
CC(=O)c1c(C)oc2c(Cl)cc(NS(=O)(=O)c3ccc(Cl)cc3)cc12	–	–	–	–	–
Cc1ccc(Cl)cc1N1CCN(C(=O)c2cc3c(=O)n(C)c4ccccc4c3s2)CC1	–	–	–	–	–
O=C(NNS(=O)(=O)c1ccc(F)cc1)c1sccc1-n1cccc1	–	–	–	–	–
O=S(=O)(Cc1ccccc1)N1CCN(c2ncccn2)CC1	-51	–	–	–	–
O=C(CCCc1ccccc1)NC1CCSC1=O (centres undefined)	–	–	–	–	–
COc1ccc(N(CC(=O)Nc2ccc3c(c2)OCCO3)S(=O)(=O)c2c(C)nn(C)c2C)cc1	-30	–	–	–	–
Cc1cc(NC(=O)CS(=O)(=O)c2cn(Cc3ccc(F)cc3)c3ccccc23)no1	-39.1	–	–	–	–
O=c1c2ccccc2nc(/C=C/c2c[nH]c3ccccc23)n1-c1ccc([N+](=O)[O-])cc1	–	–	–	–	–
COc1ccc(C2=NN(CCC(=O)NC3CCCCCC3)C(=O)CC2)cc1	-33	–	–	–	–
CS(=O)(=O)c1ccc(Cl)c(C(=O)NC2CCSc3ccccc32)c1 (centres undefined)	-45.3	–	–	–	–
Cc1ccccc1NC(=O)c1ccccc1NC(=O)c1cccs1	–	–	–	–	–
CN1CCS/C1=C/C=C1/SC(=S)N(Cc2ccccc2)C1=O	–	55	–	–	–
Cc1ccccc1OCc1ccc(-c2nc(C#N)c(NCCCN(C)C)o2)o1	–	44	–	–	–
Nc1c(-c2nc(-c3ccccc3)cs2)c2ccccn2c1C(=O)c1ccc2c(c1)OCO2	–	35	–	–	–
COCc1cc(C)nc2sc3c(c12)NC(c1ccccc1C(=O)O)N(c1ccc(OC)cc1)C3=O (centres undefined)	–	–	–	–	–
COc1cccc(NS(=O)(=O)c2ccc3[nH]cc(C(=O)NC4CC4)c(=O)c3c2)c1	–	–	–	–	–
CC(C)c1ccc(NC(=O)c2cc3c(=O)oc4ccccc4c3s2)cc1	–	–	–	–	–
c1nc2sc3c(c2c2nnnn12)CCCC3	–	–	–	–	–
COc1cccc(NC(=O)Cn2c(=O)n(CCC(=O)NCc3ccccc3OC)c(=O)c3ccccc32)c1	–	–	–	–	–
O=C(Nc1nnc(-c2ccc3c(c2)CCCC3)o1)C1CCCCC1	-46	–	–	–	–
Cc1c(CNC2CCCCC2)c(C(=O)O)c(C)n1Cc1ccccc1F	–	–	–	–	–
COCCNC(=O)CN(CCc1ccccc1)S(=O)(=O)c1ccc(Br)cc1	–	–	–	–	–
S=C1NCN(CCc2ccccc2)CN1Cc1ccccc1	–	53	–	–	–
COc1ccc(-c2nc(CCNC(=O)c3cc(OC)c(OC)c(OC)c3)cs2)cc1	–	–	–	–	–
SMILES	D1 antag	D1 ag	TRHR enhancer	TRHR agonist	D1 potentiator
O=C(CNC(=O)c1ccncc1)N/N=C/c1ccccn1	–	–	–	–	–
N/C(=N\OC(=O)COc1ccc(Cl)cc1Cl)c1ccncc1	–	–	–	–	–
CCCC[N+](C)(C)CCC(=O)NC(C)(C)CS(=O)(=O)[O-]	-33.9	–	–	–	–
COc1ccc(-c2[nH]ncc2CN2CCC(OCc3ccccc3)CC2)c(F)c1	-52	–	–	–	–
CCCCCn1c(=O)[nH]c2cc(C(=O)NCCCN(C)Cc3ccccc3)ccc2c1=O	–	–	–	–	–
O=C(Nc1cccc(C(F)(F)F)c1)Oc1ccc(Cl)c2cccnc12	–	33.7	–	–	–
COc1ccc(S(=O)(=O)Nc2cc3c(cc2N2CCOCC2)n(C)c(=O)n3C)cc1	–	–	–	–	–
CC1(CC(=O)N/N=C/c2ccc(OCc3ccc(Cl)cc3Cl)cc2)OCCCO1	-31	–	–	–	–
S=C(NCCCN1CCOCC1)N1CCN(c2nc(-c3ccc(Cl)cc3)cs2)CC1	-55	–	–	–	–
CCOC(=O)/C=C/C(=O)Nc1ccc(Oc2ccccc2)cc1	-36	–	–	–	–
CCOc1ccc(NC(=O)N2CCN(c3nnc(C)c4c(C)n(-c5ccccc5)nc34)CC2)cc1	–	–	–	–	–
CCN(CC)CCNc1ccnc2cc(Cl)ccc12	–	–	–	–	–
CN(CC(=O)Nc1ccc(Cl)cc1)C(=O)c1ccc(S(=O)(=O)Nc2ccccc2)cc1	–	–	–	–	–
COc1ccc(-c2noc(CSc3nc(N)cc(=O)[nH]3)n2)cc1OC	–	–	–	–	–
O=c1cc(N2CCOCC2)c2ccccc2o1	–	–	–	–	–
CCCCCn1c(=N)n(CC(O)COc2cccc(C)c2)c2ccccc21 (centres undefined)	–	59	–	–	–
O=c1cc(O)c2sc3nc(-c4ccccc4)cc(C(F)(F)F)c3c2[nH]1	–	56.2	–	–	–
Cc1c(CNC2CCC(C)CC2)c(C(=O)O)c(C)n1Cc1ccccc1F (centres undefined)	-49	–	–	–	–
CC(C)CCC1(CCNC(C)c2cccs2)CCOC(C)(C)C1 (centres undefined)	-35.9	–	–	–	–
Cc1ccc(C(=O)CSc2nc(-c3ccccc3)ccc2C#N)cc1	–	35.9	–	–	–
Cc1ccc(CSc2oc(-c3ccco3)nc2S(=O)(=O)c2ccc(Br)cc2)cc1	-35	–	–	–	–
O=C(CSc1nccn1-c1cccc(Cl)c1)Nc1ccc2c(c1)OCO2	–	–	–	–	–
COc1ccc(CNc2ncc(-c3ccccc3)n2C)c2ccccc12	–	–	–	–	–
O=C(CSc1nc2ccccc2[nH]1)Nc1ccc(F)c(F)c1	–	–	–	–	–
CCOC(=O)c1c(C)[nH]c(C)c1S(=O)(=O)N(C)CC(=O)NCc1cccc(Br)c1	-36!	–	–	–	–
COc1ccc(CNC(=O)CCNC(=O)c2ccco2)cc1OC	–	–	–	–	–
CCN(CC)S(=O)(=O)c1cc(C(=O)N(C)CC(=O)Nc2ccc(Cl)cc2)ccc1Cl	-33	–	–	–	–
Cc1ccc(NC(=O)c2c(Nc3ccccc3C)sc(C(=O)c3ccccc3)c2N)cc1	–	–	–	–	–
COc1ccc(NC2=CC(=O)CC(c3ccccc3)C2)c(OC)c1 (centres undefined)	–	–	–	–	–
